According to PubChem BioAssay (NCI):
About 83,000 compounds went through this panel and 20% of them were active in at least one assay; those are over-represented in the sample as a whole.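 Each cell line was grown in a 96-well plate and treated with one concentration of compound for 48 hours. Values below 10 were considered active.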 Unmarked numbers belong to inactive results. Activity calls are given as the source filed them.

Key:
Test in all cases: NCI-60 one-dose screen, 48 h (100 = growth as untreated, 0 = no growth, -100 = all killed)
Settings in all cases: 10 µM unless noted
NCI-H23 lung = system: NCI-H23 lung
NCI-H226 lung = system: NCI-H226 lung
NCI-H322M lung = system: NCI-H322M lung
HOP-62 NSCLC = system: HOP-62 NSCLC
NCI-H460 lung = system: NCI-H460 lung
HOP-92 NSCLC = system: HOP-92 NSCLC
NCI-H522 lung = system: NCI-H522 lung
A549/ATCC NSCLC = system: A549/ATCC NSCLC
786-0 renal = system: 786-0 renal
COLO 205 colon = system: COLO 205 colon
DU-145 prostate = system: DU-145 prostate
K-562 leukemia = system: K-562 leukemia
MALME-3M melanoma = system: MALME-3M melanoma
MDA-MB-231 breast = system: MDA-MB-231 breast
RXF 393 renal = system: RXF 393 renal
SF-268 CNS = system: SF-268 CNS
SF-295 CNS = system: SF-295 CNS
SF-539 CNS = system: SF-539 CNS
UACC-257 melanoma = system: UACC-257 melanoma
M14 melanoma = system: M14 melanoma

Compound | growth (NCI-H23 lung) | growth (NCI-H226 lung) | growth (NCI-H322M lung) | growth (HOP-62 NSCLC) | growth (NCI-H460 lung) | growth (HOP-92 NSCLC) | growth (NCI-H522 lung) | growth (A549/ATCC NSCLC) | growth (786-0 renal) | growth (COLO 205 colon) | growth (DU-145 prostate) | growth (K-562 leukemia) | growth (MALME-3M melanoma) | growth (MDA-MB-231 breast) | growth (RXF 393 renal) | growth (SF-268 CNS) | growth (SF-295 CNS) | growth (SF-539 CNS) | growth (UACC-257 melanoma) | growth (M14 melanoma)
CC(=O)c1cnc2ccc(-c3cc(Cl)c(O)c(Cl)c3)nc2c1NC1CCC(CN(C)C)CC1 (stereo not given) | -54.3% [2.5 µM] (active) | -16.3% [2.5 µM] (active) | -37.7% [2.5 µM] (active) | -34.4% [2.5 µM] (active) | -51.8% [2.5 µM] (active) | -20.3% [2.5 µM] (active) | -75.5% [2.5 µM] (active) | -8.85% [2.5 µM] (active) | -48.3% [2.5 µM] (active) | -94.2% [2.5 µM] (active) | -5.67% [2.5 µM] (active) | 6.35% [2.5 µM] (active) | -75.7% [2.5 µM] (active) | -7.07% [2.5 µM] (active) | -75.1% [2.5 µM] (active) | -24.1% [2.5 µM] (active) | -19.2% [2.5 µM] (active) | -89% [2.5 µM] (active) | -26.4% [2.5 µM] (active) | -58.4% [2.5 µM] (active)
O=C(Nc1nc2cccc(-c3ccc(CN4CCS(=O)(=O)CC4)cc3)n2n1)C1CC1 | 65.2% | 55.9% | 87.6% | 57.3% | 5.79% (active) | 96.3% | 6.67% (active) | 60.1% | 85.5% | 59.5% | 35.4% | 36.5% | 105% | 81.8% | 50.7% | 70.7% | 88.8% | 79.1% | 86.2% | 90.8%
Cn1c(Nc2ccc(C(F)(F)F)cc2)nc2cc(Oc3ccnc(-c4ncc(C(F)(F)F)[nH]4)c3)ccc21 | 48.8% | 64.5% | 30.8% | 60% | 59.2% | 67% | 40.5% | 40.1% | 89.4% | 22.9% | 60.4% | 61.8% | -11.7% (active) | 51.7% | 7.28% (active) | 46.1% | 54.1% | 21.2% | 11.9% | 15.7%
O=C(CNc1nc(-c2ccc(Cl)cc2)cs1)Nc1ccc(-c2nc3ccccc3s2)cc1 | 87.6% | 80.3% | 91.6% | 106% | 91.3% | 92.9% | 93.1% | 99% | 109% | 93.8% | 95% | 96.4% | 102% | 84.7% | 106% | 90.8% | 98.6% | 97% | 100% | 88.2%
CC/C=C\C[C@H]1C/C=C2/C(=O)C=C[C@@H]2C/C=C\CCCC(=O)O1 | -12.5% (active) | -54.8% (active) | 16.7% | 44.2% | -33.7% (active) | -36.6% (active) | -45.1% (active) | -25.2% (active) | -79.9% (active) | -13.1% (active) | -10.9% (active) | 1.56% (active) | -15.3% (active) | 1.26% (active) | -57.1% (active) | -0.852% (active) | -19.8% (active) | 5.18% (active) | -12.7% (active) | -17.4% (active)
COC(=O)c1ccc2c(C(=Nc3ccc(N(C)C(=O)CN4CCN(C)CC4)cc3)c3ccccc3)c(O)[nH]c2c1 | 67.8% | 47% | 58.8% | 38.8% | 92% | 18.4% | 39.1% | 45.8% | 41.4% | 34% | 78.3% | 3.75% (active) | 54.2% | 54.8% | 15.1% | 42.8% | 84.1% | 36.1% | 23% | 50.9%
Ic1ccccc1-c1ccccc1 | 102% | 106% | 114% | 100% | 100% | 87.3% | 94.9% | 87.9% | 108% | 96.4% | 114% | 104% | 95% | 102% | 105% | 105% | 122% | 108% | 99% | 103%
O=S1(=O)OC(c2cc(Cl)c(O)c(Br)c2)(c2cc(Cl)c(O)c(Br)c2)c2ccccc21 | 103% | 104% | 112% | 99% | 105% | 68.5% | 70.8% | 94.1% | 106% | 115% | 114% | 109% | 115% | 94.8% | 109% | 106% | 127% | 94.6% | 95.4% | 99.4%
